Screening data as filed in PubChem.
DT40 TDP1 no CPT – qHTS for Inhibitors of human tyrosyl-DNA phosphodiesterase 1 (TDP1): qHTS in cells in absence of CPT. DT40 Tdp1-/- hTDP1 cells, no CPT, ATP luminescence, 48 h. Potency, µM (doses to about 46.2 µM), for the others: at the top dose activity change, negative = growth inhibition, actives largely listed as inhibitors. 15% of 420,000 active; also: potency is read from the fitted curve at half-maximal effect; % is scaled to controls: 0 for no effect and ±100 for the full control effect; nearly all actives have a fitted effect of over 55% in size
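No-CPT arm: Tdp1-/-;hTDP1 DT40 cells (400/well) plus compounds, incubated ≥48 hr at 37 °C. Readout CellTiter-Glo luminescence.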
TDP1 block – qHTS Assay for Inhibitors of Tyrosyl-DNA Phosphodiesterase (TDP1); Tyrosyl-DNA phosphodiesterase 1 (Homo sapiens), Q9NUW8; recombinant TDP1, AlphaScreen DNA substrate cleavage; Potency, µM (highest dose often 130 µM), for the others: top-dose activity change, negative = inhibition, usual class: inhibitors; 0.28% of 350,000 active; also: potency is read from the fitted curve at half-maximal effect; % is scaled to controls: 0 for no effect and ±100 for the full control effect; nearly all actives have a fitted effect of over 40% in size
Target sequence (Q9NUW8 whole entry, looked up): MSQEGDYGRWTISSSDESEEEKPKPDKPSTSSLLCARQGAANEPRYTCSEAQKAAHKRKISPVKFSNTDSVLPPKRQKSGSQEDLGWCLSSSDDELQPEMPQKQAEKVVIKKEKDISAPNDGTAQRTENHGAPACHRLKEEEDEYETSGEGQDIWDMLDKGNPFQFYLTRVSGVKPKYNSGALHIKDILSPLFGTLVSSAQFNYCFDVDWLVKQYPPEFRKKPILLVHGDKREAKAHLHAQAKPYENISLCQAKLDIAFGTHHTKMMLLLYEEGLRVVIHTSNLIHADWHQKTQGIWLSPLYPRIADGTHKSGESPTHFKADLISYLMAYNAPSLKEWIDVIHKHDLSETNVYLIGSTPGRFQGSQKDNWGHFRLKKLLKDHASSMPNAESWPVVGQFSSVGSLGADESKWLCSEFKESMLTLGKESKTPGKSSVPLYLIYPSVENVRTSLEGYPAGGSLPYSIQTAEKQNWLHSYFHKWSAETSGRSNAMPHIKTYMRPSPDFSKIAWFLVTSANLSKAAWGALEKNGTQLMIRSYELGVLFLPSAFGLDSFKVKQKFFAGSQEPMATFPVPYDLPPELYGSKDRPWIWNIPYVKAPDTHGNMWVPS
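Here, a 5' biotin and 3' phosphotyrosine-FITC DNA oligonucleotide reports Tdp1 activity: intact substrate bridges AlphaScreen beads, while cleavage leaves a 3' phosphate and drops signal. All incubations at room temperature.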
TGFb inhibitor – qHTS for Inhibitors of TGF-b; HepG2 CAGA-GFP TGF-b/SMAD3 reporter, GFP fluorescence, 18 h; TGF-beta stimulated, 500 pg/mL final; Potency, µM (series often up to 46.1 µM), for the others: at the highest dose activity, negative = inhibition, most hits filed as inhibitors; 1.2% of 410,000 active; also: potency is read from the fitted curve at half-maximal effect; % is scaled to controls: 0 for no effect and ±100 for the full control effect; nearly all actives have a fitted effect of over 65% in size
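HEPG2 CAGA-GFP cells (1000/well, DMEM with 1% FBS) were pre-incubated 2 h at 37 degrees C, given compound by pin tool, then stimulated with TGF-beta at 500 pg/mL final for 18 h before per-cell GFP fluorescence imaging.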
TDP1 cell CPT – qHTS for Inhibitors of human tyrosyl-DNA phosphodiesterase 1 (TDP1): qHTS in cells in presence of CPT; Potency, µM (top dose mostly 46.2 µM), without a hit: at the top dose activity change, negative = growth inhibition, most hits filed as inhibitors; chicken DT40 Tdp1-/-;hTDP1 cells + 20 nM CPT, ATP luminescence, 48 h; 12% of 420,000 active; AID 686979, 2013; also: potency is read from the fitted curve at half-maximal effect; % is scaled to controls: 0 for no effect and ±100 for the full control effect; nearly all actives have a fitted effect of over 55% in size
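Cell growth measured by CellTiter-Glo luminescence after a minimum 48 h, 37 C compound exposure with 20 nM CPT in Tdp1-knockout DT40 cells stably expressing hTDP1, seeded 400/well; qHTS titration format.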
HepG2 viability – qHTS for Inhibitors of TGF-b: Cytotox Counterscreen; HepG2 CAGA-GFP viability, ATP luminescence, 18 h; Potency, µM (series often up to 46.1 µM), inactives show at the top dose activity change, negative = cytotoxicity, usual class: cytotoxic; 0.76% of 410,000 active; AID 588856, 2011; also: potency is read from the fitted curve at half-maximal effect
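HepG2 CAGA-GFP cells (1000/well, DMEM with 1% FBS) received compound, then TGF-beta at 500 pg/mL final, and were incubated 18 hours at 37 degrees C. Viability was read by CellTiter-Glo luminescence. Media-only wells were set as complete cell-killing and DMSO as no toxicity.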
IL-1B inflam inh – qHTS for Inhibitors of Inflammasome Signaling: IL-1-beta AlphaLISA Primary Screen. THP-1 LPS/ATP IL-1B secretion, AlphaLISA, 16 h; active compounds read low. 4.7% of 360,000 active. activity change, % at 57.5 µM. AID 743279, 2014; in the data active = activity change below about -50%; inconclusive = mostly about -30% to -49%; also: % is scaled to controls: 0 for no effect and ±100 for the full control effect
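Secreted IL-1B measured by AlphaLISA bead assay after 16 h compound exposure of THP-1 cells; compounds (final up to 57.5 uM) added 1 h before LPS (250 ng/mL) and ATP (1.25 mM) stimulation; lower signal means less secretion.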
* hit, by the source's call; ! = a repeat was not active; [ ] = another dose, or the depositor's remark. Hits are enriched below; roughly 19% of the tested compounds scored in any of these assays. Unless noted, calls follow the shape of the dose curve; as a rule, active = well fitted curve in the direction sought with a large enough effect; inconclusive = small, poorly fitted or top-dose-only effect, or another doubt; inactive = no such curve, though single readings can be large; an effect the other way counts as inactive or inconclusive.

What do the screens show for `CC1Cc2ccccc2N1S(=O)(=O)c1cnc(Cl)c(Cl)c1` (configuration not stated)?
DT40 TDP1 no CPT: 10µM*; TGFb inhibitor: inconclusive; TDP1 cell CPT: 16µM*; HepG2 viability: -86%; IL-1B inflam inh: inconclusive

What do the screens show for `C=CC[C@H](CC(=O)NCCO)C(=O)NCCOC(=O)[C@@H](CC=C)CC(=O)OC(C)(C)C`?
DT40 TDP1 no CPT: 2%; TDP1 block: 2%; TGFb inhibitor: 23%; TDP1 cell CPT: 5%; HepG2 viability: 19%; IL-1B inflam inh: 22

What do the screens show for `Cc1ccc(Nc2ccc(N3CCN(C(=O)c4ccc([N+](=O)[O-])cc4)CC3)nn2)cc1`?
DT40 TDP1 no CPT: 23µM*; TDP1 block: 8%; TGFb inhibitor: inconclusive; TDP1 cell CPT: inconclusive; HepG2 viability: 0%

What do the screens show for `CCCn1c(C)cc(=O)c2cc(NC(=O)c3ccccn3)ccc21`?
DT40 TDP1 no CPT: 15µM*; TDP1 block: 4%; TGFb inhibitor: -4%; TDP1 cell CPT: inconclusive; HepG2 viability: -53%; IL-1B inflam inh: -23

Results for COc1cccc(NC(=O)/C=C/c2ccccc2[N+](=O)[O-])c1 ?
DT40 TDP1 no CPT: inconclusive; TDP1 block: -5%; TGFb inhibitor: -3%; TDP1 cell CPT: inconclusive; HepG2 viability: 4%; IL-1B inflam inh: -9

What do the screens show for `CC(=O)Nc1c(O)cc(Br)c2nonc12`?
DT40 TDP1 no CPT: -10%; TDP1 block: 0%; TGFb inhibitor: 17%; TDP1 cell CPT: 3%; HepG2 viability: 2%

What do the screens show for `CCN(CC)C(=O)c1csc(COCCO)n1`?
DT40 TDP1 no CPT: -17%; TGFb inhibitor: 16%; TDP1 cell CPT: -34%; HepG2 viability: -1%; IL-1B inflam inh: 0

Results for COc1ccc(Cl)cc1C(=O)CSc1nnnn1C1CCCCC1 ?
DT40 TDP1 no CPT: 18µM*; TDP1 block: -2%; TGFb inhibitor: -7%; TDP1 cell CPT: inconclusive; HepG2 viability: 6%; IL-1B inflam inh: -5

What do the screens show for `CN(CC(=O)Nc1cccc(F)c1)CC(=O)Nc1ccccc1[N+](=O)[O-]`?
DT40 TDP1 no CPT: 12µM*; TDP1 block: -3%; TGFb inhibitor: inconclusive; TDP1 cell CPT: 23µM*; HepG2 viability: -8%; IL-1B inflam inh: 5

How did Cc1ccc(S(=O)(=O)N2C[C@@H](C)[C@]3(C2)[C@H](O)[C@H](OC(=O)NC2CC2)C[C@H]2C(=O)N(c4ccccc4)C(=O)[C@H]23)cc1 do in these assays?
DT40 TDP1 no CPT: inconclusive; TGFb inhibitor: inconclusive; TDP1 cell CPT: inconclusive; HepG2 viability: -46%; IL-1B inflam inh: inconclusive

How did Cc1ccc2[nH]c(C(=O)N/N=C/c3ccccc3C(=O)O)c(-c3ccccc3)c2c1 do in these assays?
DT40 TDP1 no CPT: 2%; TGFb inhibitor: inconclusive; TDP1 cell CPT: 11%; HepG2 viability: -15%; IL-1B inflam inh: 18

Results for COc1cccc(C(=O)NCCc2csc(-c3cccc(F)c3)n2)c1OC ?
DT40 TDP1 no CPT: inconclusive; TDP1 block: 7%; TGFb inhibitor: inconclusive; TDP1 cell CPT: inconclusive; HepG2 viability: -36%

Results for CCOc1ccc(Nc2c(S(=O)(=O)c3ccc(C)cc3)cnc3cc(OC)c(OC)cc23)cc1 ?
DT40 TDP1 no CPT: 12µM*; TDP1 block: 2%; TGFb inhibitor: -34%; TDP1 cell CPT: inconclusive; HepG2 viability: -22%

How did CCOc1ccc2nc(NC(=O)c3ccc(C)o3)sc2c1 do in these assays?
DT40 TDP1 no CPT: 18µM*; TGFb inhibitor: -10%; TDP1 cell CPT: inconclusive; HepG2 viability: -55%; IL-1B inflam inh: -30

What do the screens show for `CN(C)CCCN(Cc1cc2cc3c(cc2[nH]c1=O)OCO3)C(=S)Nc1cccc(Cl)c1`?
DT40 TDP1 no CPT: 29µM*; TDP1 block: -7%; TGFb inhibitor: inconclusive; TDP1 cell CPT: inconclusive; HepG2 viability: -37%; IL-1B inflam inh: -102*

What do the screens show for `COc1ccc(-c2cc(C(F)(F)F)c(C#N)c(SCC(=O)Nc3ccc(F)cc3)n2)cc1`?
DT40 TDP1 no CPT: -29%; TDP1 block: -4%; TGFb inhibitor: 4%; TDP1 cell CPT: -3%; HepG2 viability: -14%

Results for O=[N+]([O-])c1ccc(/C=N/Nc2nc(N3CCCC3)nc(N3CCCC3)n2)o1 ?
DT40 TDP1 no CPT: inconclusive; TDP1 block: 2%; TGFb inhibitor: inconclusive; TDP1 cell CPT: 23µM*; HepG2 viability: -49%; IL-1B inflam inh: 2

How did CC1Cc2ccccc2N1C(=O)Cn1cnc2c1c(=O)n(C)c(=O)n2C (configuration not stated) do in these assays?
DT40 TDP1 no CPT: 23µM*; TDP1 block: 5%; TGFb inhibitor: -8%; TDP1 cell CPT: inconclusive; HepG2 viability: 1%; IL-1B inflam inh: inactive

What do the screens show for `COc1ccccc1N1CCN(C(=O)c2c(-c3ccccc3)noc2C)CC1`?
DT40 TDP1 no CPT: 7.3µM*; TDP1 block: 5%; TGFb inhibitor: 24%; TDP1 cell CPT: 10µM*; HepG2 viability: -7%; IL-1B inflam inh: 40

How did NS(=O)(=O)c1ccc(N2N=C(c3ccccc3)CC2c2cccc(Br)c2)cc1 (configuration not stated) do in these assays?
DT40 TDP1 no CPT: -29%; TDP1 block: -4%[56.1 µM]; TGFb inhibitor: inconclusive; TDP1 cell CPT: -20%; HepG2 viability: -76%; IL-1B inflam inh: -57*

How did N#Cc1ccccc1NC(=O)CSc1nc(-c2ccccc2)cc(C(F)(F)F)c1C#N do in these assays?
DT40 TDP1 no CPT: -14%; TDP1 block: 4%[12.3 µM]; TGFb inhibitor: 20%; TDP1 cell CPT: -19%; HepG2 viability: -16%

Results for O=C(Nc1cccc(O)c1)c1cc2nc(-c3ccc(Br)cc3)cc(C(F)(F)F)n2n1 ?
DT40 TDP1 no CPT: -13%; TDP1 block: -1%; TGFb inhibitor: -6%; TDP1 cell CPT: -10%; HepG2 viability: -14%
